Laboratory results from the OligoGym collection.

Each sequence was assayed against ADRA1D (assay: pooled miR-30 sensor sort-seq; sequence = guide strand). Conditions: shRNA.
Note: reference of the scale not given here.

Which sensor-assay potency score (higher = more potent) does the source give for ATGCGCAGCACCACCTCGGAGG here?
The sensor-assay potency score (higher = more potent) was -1.52.

For TACGGTGGCGCTCAGCAGCAGG, which sensor-assay potency score (higher = more potent) is on record?
Its sensor-assay potency score (higher = more potent) is -1.13.

Which sensor-assay potency score (higher = more potent) does the source give for TAGATGAGCGGGTTCACGCAGC here?
Its sensor-assay potency score (higher = more potent) is -0.546.

With TACATGACCACGATGACCGCCA as the sequence, how does the sensor-assay potency score (higher = more potent) read?
Its sensor-assay potency score (higher = more potent) is 0.517.

For TTGGTGACGGTCTGCAGGTGGC, which sensor-assay potency score (higher = more potent) is on record?
The sensor-assay potency score (higher = more potent) was -1.18.

The sequences below were run against ADRA2B in the same assay as above. Conditions: shRNA.

For TTGAAATAGTGATTCTGTCTGC, which sensor-assay potency score (higher = more potent) is on record?
The sensor-assay potency score (higher = more potent) was 0.106.

How did the sensor-assay potency score (higher = more potent) turn out when TTCGAGTGTCCGTTGACCTCTC was run?
Its sensor-assay potency score (higher = more potent) is 0.0234.

Which sensor-assay potency score (higher = more potent) does the source give for TCCTGGTTGAGCTTGCACTGGG here?
The sensor-assay potency score (higher = more potent) was -0.653.

For AAGATGGTGTAGATAACAGGGT, which sensor-assay potency score (higher = more potent) is on record?
The sensor-assay potency score (higher = more potent) was -0.352.

For TAGCGTAATAACTCAGACCTTT, which sensor-assay potency score (higher = more potent) is on record?
Its sensor-assay potency score (higher = more potent) is 0.245.
